40 compounds from the supplement of paper PMC9262897, “Low-cost anti-mycobacterial drug discovery using engineered E. coli” (Nature Communications, 2022) can be followed below.

Counter-ions that a name gives are not always drawn. ± gives the standard deviation of the averaged measurements.

The test system of this experiment is E. coli TESEC Alr+ wild-type control. Put plainly: growth (OD600 after 10 h); higher = more growth (less inhibition). Conditions: compound 0.1 mM; raw OD600 reference: median of DMSO wells 0.49, cell-free background 0.052. The method, then:
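TESEC Mtb Alr E. coli (ΔaraC ΔtolC ΔentC Δalr ΔdadX, arabinose-inducible Mtb Alr) or the Alr+ wild-type control strain, grown in defined M9-fructose medium without D-alanine in 96-well plates with Prestwick library compounds at 0.1 mM and 1% DMSO. Low Alr induction is 0.1 µM arabinose and high induction is 10 mM arabinose.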
`Cc1cccc(CN2CCN(C(c3ccccc3)c3ccc(Cl)cc3)CC2)c1` (stereo not given) [Meclozine dihydrochloride] came in with a growth of 0.427 ± 0.021.

`Cc1cnc(NC(=O)C2=C(O)c3ccccc3S(=O)(=O)N2C)s1` [Meloxicam]: the growth is 0.461 ± 0.023. `CC1(C)S[C@@H]2[C@H](NC(=O)Cc3ccccc3)C(=O)N2[C@H]1C(=O)O` [Benzylpenicillin sodium] yielded a growth of 0.533 ± 0.11. `CC(=O)O[C@@]12CO[C@@H]1C[C@H](O)[C@@]1(C)C(=O)[C@H](O)C3=C(C)[C@@H](OC(=O)[C@H](O)[C@@H](NC(=O)OC(C)(C)C)c4ccccc4)C[C@@](O)([C@@H](OC(=O)c4ccccc4)[C@H]21)C3(C)C` [Docetaxel] had a growth of 0.614 ± 0.12. With `COCCCC/C(=N\OCCN)c1ccc(C(F)(F)F)cc1` [Fluvoxamine maleate] the figure was 0.518 ± 0.051; with `CN1CCOC(c2ccccc2)c2ccccc2C1` (stereo not given) [Nefopam hydrochloride], 0.543 ± 0.081; with `CN(CCOc1ccc(NS(C)(=O)=O)cc1)CCc1ccc(NS(C)(=O)=O)cc1` [Dofetilide], 0.589 ± 0.053. For the compound `CCC(=O)O[C@]1(C(=O)CCl)[C@@H](C)C[C@H]2[C@@H]3CCC4=CC(=O)C=C[C@]4(C)[C@@]3(F)[C@@H](O)C[C@@]21C` [Clobetasol propionate], the growth turned out to be 0.326 ± 0.017. `Nc1nc(N)nc(-c2cc(Cl)ccc2Cl)n1` [Irsogladine maleate] came in with a growth of 0.589 ± 0.1. `C=CCN1CCCC1CNC(=O)c1cc2nn[nH]c2cc1OC` (stereo not given) [Alizapride HCl]: the growth stood at 0.536 ± 0.045.

`Nc1nc2ccc(OC(F)(F)F)cc2s1` [Riluzole hydrochloride]: the growth is 0.439 ± 0.011. With `CC(=O)OC[C@H]1O[C@@H]([S-])[C@H](OC(C)=O)[C@@H](OC(C)=O)[C@@H]1OC(C)=O.CCP(CC)CC.[Au+]` [Auranofin] the figure was 0.059 ± 0.00026; with `CN(C)CCN(Cc1ccc(Cl)cc1)c1ccccn1` [Chloropyramine hydrochloride], 0.432 ± 0.016; with `O=C(COc1ccc(Cl)cc1)N1CCN(Cc2ccc3c(c2)OCO3)CC1` [Fipexide hydrochloride], 0.303 ± 0.022. With `CCOc1ccc(Cc2nccc3cc(OCC)c(OCC)cc23)cc1OCC` [Ethaverine hydrochloride] the figure was 0.377 ± 0.051. With `CC(C)OC(=O)CCC/C=C\C[C@@H]1[C@@H](CC[C@@H](O)CCc2ccccc2)[C@H](O)C[C@@H]1O` [Latanoprost] the figure was 0.195 ± 0.059; with `Cn1c(=O)c2c(ncn2CC2OCCO2)n(C)c1=O` [Doxofylline], 0.475 ± 0.076; with `CC(C)(Oc1ccc(Cl)cc1)C(=O)O` [Clofibric acid], 0.547 ± 0.1.

Take `O=c1n(CCCN2CCN(c3cccc(Cl)c3)CC2)nc2ccccn12` [Trazodone hydrochloride]: the growth is 0.471 ± 0.043. With `CCOc1nc2cccc(C(=O)O)c2n1Cc1ccc(-c2ccccc2-c2nnn[nH]2)cc1` [Candesartan] the figure was 0.642 ± 0.092. On to `CCCCOC(=O)c1ccc(O)cc1` [Butylparaben], for which the growth stood at 0.399 ± 0.014. As for `NS(=O)(=O)c1cc(Cl)c(Cl)c(S(N)(=O)=O)c1` [Dichlorphenamide], the growth is 0.443 ± 0.011. On to `Cc1ncc([N+](=O)[O-])n1CC(C)O` (stereo not given) [Secnidazole], for which the growth was 0.4475 ± 0.003. With `O=C(CCCCC(=O)Nc1c(I)cc(I)c(C(=O)O)c1I)Nc1c(I)cc(I)c(C(=O)O)c1I` [Iodipamide] the figure was 0.527 ± 0.092.

Turning to `CN1CCC(=C2c3ccccc3CC(=O)c3sccc32)CC1` [Ketotifen fumarate], the growth was determined as 0.54 ± 0.048. As for `O=C(c1ccc(OCCN2CCCCC2)cc1)c1c(-c2ccc(O)cc2)sc2cc(O)ccc12` [Raloxifene hydrochloride], the figure is 0.04917 ± 0.00038; as for `CC[C@H](C)C(=O)O[C@H]1C[C@@H](C)C=C2C=C[C@H](C)[C@H](CC[C@@H]3C[C@@H](O)CC(=O)O3)[C@H]21` [Lovastatin], 0.473 ± 0.043.

The compound `O=C1c2cccc3c2[C@H](CCC3)CN1[C@@H]1CN2CCC1CC2` [Palonosetron hydrochloride] yielded a growth of 0.601 ± 0.042. As for `CCCCCCC[N+](CC)(CC)CCCCc1ccc(Cl)cc1` [Clofilium tosylate], the figure is 0.0487 ± 0.00091; as for `CCCCc1cc2ccccc2c(OCCN(C)C)n1` [Dimethisoquin hydrochloride], 0.444 ± 0.022; as for `Cc1onc(-c2ccccc2)c1C(=O)N[C@@H]1C(=O)N2[C@@H]1SC(C)(C)[C@@H]2C(=O)O` [Oxacillin sodium], 0.492 ± 0.054. For `CN1CCN(C(c2ccccc2)c2ccccc2)CC1` [Cyclizine hydrochloride], the growth was 0.602 ± 0.088. `CCCOc1ccc2[nH]c(NC(=O)OC)nc2c1` [Oxibendazol]: the growth was found to be 0.518 ± 0.085.

`CC1CC(OC(=O)c2ccccc2O)CC(C)(C)C1` (stereo not given) [Homosalate] returned a growth of 0.543 ± 0.057. With `Cc1cccc(C)c1NC(=O)CN1CCN(CCCC(c2ccc(F)cc2)c2ccc(F)cc2)CC1` [Lidoflazine] the figure was 0.563 ± 0.013; with `COc1ccc(C(=O)NCc2ccc(OCCN(C)C)cc2)cc1OC` [Itopride], 0.475 ± 0.063. With `CC(NCCC(c1ccccc1)c1ccccc1)c1ccccc1` (stereo not given) [Fendiline hydrochloride] the figure was 0.0558 ± 0.011; with `COc1cc(OC)c(C(=O)CCCN2CCCC2)c(OC)c1` [Buflomedil hydrochloride], 0.642 ± 0.053.

Consider `NC(Cc1cc(I)c(Oc2cc(I)c(O)c(I)c2)c(I)c1)C(=O)O` (stereo not given) [Thyroxine (L)], for which the growth came out at 0.469 ± 0.018.

`C[C@]12CC[C@@H]3c4ccc(O)cc4CC[C@H]3[C@@H]1CC[C@@H]2O` [Estradiol-17 beta]: the growth was 0.43 ± 0.017.
